Screening results (PubChem)
Compounds with a hit are over-represented: about 8.6% of the library has one in this group of screens.
Lassa entry: Lassa virus entry inhibition; Lassa virus pseudotyped entry inhibition, cell-based qHTS; 18,000 compounds, 4.1% hits; Potency, µM (titrated, usually from 49.2 µM), actives largely listed as inhibitors
Marburg entry: Marburg virus entry inhibition. Marburg virus pseudotype entry/binding inhibition, cell-based. Potency, µM (highest dose often 49.2 µM), usual class: inhibitors. 18,000 compounds, 6.5% hits. AID 720532
A number is an active result; – = inactive; ? = inconclusive; · = no result shown; ! = a repeat was not active; [ ] = dose if it differs, or a comment. Calls follow the shape of the full dose curve; tested in HEK293 cells.

SMILES | Lassa entry | Marburg entry
O=C1C2=C(C(=O)c3ccccc31)[C@H]1O[C@](c3ccsc3)(Cc3c1ccc1ccccc31)O2 | –[8.59 µM] | –[8.59 µM]
C=CC(C)(C)c1c2c(c(O)c3c(=O)c4ccc(O)c(O)c4oc13)C=CC(C)(C)O2 | ? | 20µM
COc1ccc(CNc2nc(NCc3ccc(OC)cc3)c3ncn(C4CCCCC4)c3n2)cc1 | ? | 3.5µM
C[C@H](NCc1ccccc1)c1ccccc1 | – | –
FC(F)(F)c1cc(CO[C@H]2CCCN[C@H]2c2ccccc2)cc(C(F)(F)F)c1 | 25.1µM | 10µM
CC[C@]1(O)CC(O[C@@H]2CC(N(C)C)C(O)C(C)O2)c2c(cc3c(c2O)C(=O)c2c(O)ccc(O)c2C3=O)C1C(=O)OC (some centres undefined) | – | ?
CCOc1cc(N)c(Cl)cc1C(=O)NCC1CN(Cc2ccc(F)cc2)CCO1 (centres undefined) | – | –
Cc1cc(C(=O)NCc2nnc3n2CCN(Cc2ccc(C)c(C)c2)CC3)c(C)o1 | – | –
F/C(COc1ccc2c(c1)[nH]c1ccccc12)=C1/CN2CCC1CC2 | ? | 13µM
C[N+]1(C)[C@@H]2CC[C@H]1CC(OC(=O)c1c[nH]c3ccccc13)C2 (some centres undefined) | – | –
O=C(Nc1cccc(C(=O)NC2CC2)c1)c1ccccc1 | – | –
O=C(/C=C\c1ccc(O)c(O)c1)O[C@@H](Cc1ccc(O)c(O)c1)C(=O)O | – | ?
CC(C)C1C(=O)N(Cc2cn(CCC3OCCCO3)nn2)CCS(=O)(=O)N1Cc1ccc(-c2ccccc2)cc1 (centres undefined) | · | –
CCOC(=O)CN1C(=O)[C@@]2(CC(C)=CC[C@@H](COc3ccccc3)O2)c2c(Br)cccc21 | –[8.59 µM] | –[8.59 µM]
Oc1ccc(Cl)cc1Sc1cc(Cl)ccc1O | 13µM | ?
COc1cccc(COc2cc(-n3cnc4ccccc43)sc2C(N)=O)c1 | ? | 13µM
CC(=O)OC[C@H]1O[C@H](CC=NOC[C@@H](O)[C@H]2O[C@@H]3OC(C)(C)O[C@H]3[C@@H]2O)C=C[C@H]1OC(C)=O | –[8.59 µM] | ?
CCC(=O)Nc1ccc(C)c(-c2ccc(C(=O)NCC3CC3)cc2)c1 | – | –
C=C1c2cccc(C(F)(F)F)c2O[C@H](C(=O)OCC)[C@@H]1CCC(C)C | – | –
COCCNc1nc(-c2ccc(N(C)C)cc2)nc2ccccc12 | – | ?
C=CCN1CC[C@]23c4c5ccc(O)c4OC2C(=O)CC[C@]3(O)C1C5 (some centres undefined) | – | –
CC=COC(=O)N[C@@H](c1cccc(C)c1)[C@]1(C(=O)OCC)CCCC1=O | –[8.59 µM] | –[8.59 µM]
Cc1ccccc1Nc1oc(-c2ccccc2)nc1C=Cc1ccccc1 | –[8.59 µM] | –[8.59 µM]
CN(C)c1cccc(CN2CCN(c3ccccc3)CC2)c1 | – | –
CC(C)=CCCC(C)=CCN1C(=O)[C@]2(O[C@H](COc3ccccc3)CC3=CCCC32)c2c(Br)cccc21 (some centres undefined) | –[8.59 µM] | –[8.59 µM]
SMILES | Lassa entry | Marburg entry
Clc1ccc2c(c1)C(N1CCNCC1)=Nc1ccccc1O2 | ? | 11µM!
COc1ccc(S(=O)(=O)N(CCO)c2ccccc2CN(C)CC=Cc2ccc(Cl)cc2)cc1 | 11µM | 10µM
O=C(/C=C/c1ccc(O)c(O)c1)OC(Cc1ccc(O)c(O)c1)C(=O)O (centres undefined) | – | 8.91µM
CC[C@@H](O)C(C[C@@H](C)N(C)C)(c1ccccc1)c1ccccc1 | ? | 12.6µM
O=C1NC(=O)C(c2ccc(Cl)cc2)=C1Nc1ccc(Cl)c(C(=O)O)c1 | – | ?
CN1CC[C@@H]2CN3CCc4cccc(c43)[C@H]2C1 | – | ?
Nc1ccc(Cl)cc1 | ? | –
CC[C@]1(O)CC2CN(CCc3c([nH]c4ccccc34)[C@@](C(=O)OC)(c3cc4c(cc3OC)N(C)[C@H]3[C@@](O)(C(N)=O)[C@H](O)[C@]5(CC)C=CCN6CC[C@]43[C@@H]65)C2)C1 (some centres undefined) | – | ?
O=C(NC1CCN(Cc2ccccc2)C1)c1cnn(-c2ncc3c(n2)-c2ccccc2CC3)c1C1CC1 (centres undefined) | – | 5µM
Cc1ccc2c(Cl)cc(Cl)c(O)c2n1 | ? | 6.3µM!
COc1cc(OC)c2c(-c3ccccc3)cc(=O)oc2c1C(CCN1CCOCC1)c1ccc(N(C)C)cc1 (centres undefined) | ? | 10µM
COC(=O)[C@]1(C=C2c3ccccc3C[C@H](OC)[C@@H]2C)[C@@H]2CC=C[C@@H]21 | –[8.59 µM] | –[8.59 µM]
C[C@H]1CN(CCc2ccccc2)C(=O)[C@H]1CC(=O)Nc1ccccc1 | – | –
COc1ccc(CC(N)C(=O)N[C@H]2[C@@H](O)[C@H](n3cnc4c(N(C)C)ncnc43)O[C@@H]2CO)cc1 (some centres undefined) | 1.26µM | 6.31µM
CC(C)C(=O)N[C@@H]1CCCN1C(=O)C=Cc1ccccc1 | · | –[8.59 µM]
c1ccc(-c2[nH]ncc2-c2ccnc(-c3ccc(OCCN4CCOCC4)cc3)c2)nc1 | – | –
CC(=Nc1ccc(S(N)(=O)=O)cc1)c1c(O)[nH]c2ccccc12 | – | –
COC(=O)C1=CO[C@@H](C)[C@H]2CN3CCc4c([nH]c5ccccc45)[C@@H]3C[C@H]12 | – | ?
